Test results reported in PubChem BioAssay AID2069 (Sanford-Burnham Center for Chemical Genomics, 2009).
Screen size: about 1,200 compounds; about 210 (18%) were called active. These entries were drawn from the full list. Values without a mark were called inactive. Rule as the data show it: active = inhibition above about 30%; inactive = the rest.

Assay: HTRF signal interference by compounds, confirmation, artefact control for SUMOylation inhibitor project, biochemical, uHTS (AID 2069)
Settings: HTRF interference counterscreen, fluorescence, at 35 µM, active compounds read high

| SMILES | inhibition |
| --- | --- |
| COc1ccc(CC2S/C(=N/N=C/c3ccccc3O)NC2=O)cc1 (stereo not given) | 65.5% (active) |
| COc1ccc(-n2c(NC(=O)c3ccc(Br)o3)c(C#N)c3nc4ccccc4nc32)cc1 | 12.1% |
| S=C(Nc1ccc2nsnc2c1)N1CCCC1 | 35.6% (active) |
| Brc1ccc(OCCN2CCOCC2)cc1 | -8.15% |
| O=[N+]([O-])c1cc(C=Nc2cccc3c(O)cccc23)ccc1Cl | -17.1% |
| COc1cccc(Cn2cccc(NC(=O)NC3CCCCC3)c2=O)c1 | -4.4% |
| NC(=O)CC(NC(=O)Cc1cccc2ccccc12)c1ccc(NC2CCCCCC2)c([N+](=O)[O-])c1 (stereo not given) | 6.15% |
| Cc1c(N=C2C=CC(=O)c3ccccc32)c(=O)n(-c2ccccc2)n1C | -29.4% |
| O=C(NCCc1ccccc1)c1ccc2nc(-c3ccco3)c(-c3ccco3)nc2c1 | 12.2% |
| CC1=NN(c2ccccc2)C(=O)/C1=C\c1cn(CCC#N)nc1-c1ccc(Cl)cc1 | -15.8% |
| CCN(CC)S(=O)(=O)c1cc(C)ccc1SC | -1.75% |
| Nc1ccc(N2CCCCC2)c2nonc12 | -23.7% |
| Cc1nc2ccc(-c3nc4cc(N)ccc4o3)cc2[nH]1 | 54.3% (active) |
| O=c1c2ccccc2oc2cc(NCCCN3CCOCC3)ccc12 | 57.9% (active) |
| COc1ccc2c(C)c(C(=O)NCC(C)O)oc2c1OC (stereo not given) | 38% (active) |
| Cc1ccc(-n2nc3ccc(N)cc3n2)c(C)c1 | 59.3% (active) |
| COc1ccccc1C(=O)Nc1sc2c(c1C(=O)NCc1ccco1)CCCC2 | 33.8% (active) |
| CC1CCCN(c2nc3ccccc3nc2C(C#N)S(=O)(=O)c2ccccc2)C1 (stereo not given) | 11.8% |
| O=C(Nc1ccc2nc3ccccc3nc2c1)c1ccc(Br)cc1 | 20.6% |
| CCOc1cc(CNc2ccccc2SC)ccc1O | -6.3% |
| COc1ccc(-c2nc3ccc([N+](=O)[O-])cc3[nH]2)cc1 | 23.2% |
| COc1ccc(NC(=O)CN2C(=O)S/C(=C/c3cccn3-c3ccc(C(=O)O)cc3)C2=O)cc1 | 8% |
| CC1=NN(c2ccc(C)cc2C)C(=O)C1C(c1cccc(O)c1)C1C(=O)N(c2ccc(C)cc2C)N=C1C (stereo not given) | -2.1% |
| O=C(NCCNc1ccc2ccccc2c1)c1cccn2c(=O)c3sccc3nc12 | 5.05% |

| SMILES | inhibition |
| --- | --- |
| O=C1C=C(Nc2ccccc2)c2ccccc2C1=O | -24.5% |
| Cc1cc(Br)ccc1-n1[nH]c(C)c(C=Nc2cccc3nsnc23)c1=O | 14.9% |
| COc1ccc2nc(-c3ccco3)c(-c3ccco3)nc2c1 | 33.1% (active) |
| COc1cc2c(C#N)c(N3CCCCC3)nc(N)c2c(N)n1 | 25.2% |
| CC(=O)N1C(=S)NC(=O)/C1=C1/C(=O)N(CC(=O)Nc2cccc(C)c2)c2ccccc21 | 4.65% |
| CCOC(=O)c1c(NC(=O)C2C3C=CC(CC3)C2C(=O)O)sc(C)c1CC (stereo not given) | 0.4% |
| O=c1c2ccccc2nc2n1CCC2 | 31.4% (active) |
| O=C(NCc1ccccc1)Nc1cccn(Cc2ccccc2Cl)c1=O | 1.3% |
| CSCC[C@H](NC(=O)Cc1c(C)c2c(cc(C)c3c(C)c(C)oc32)oc1=O)C(=O)O | 48.5% (active) |
| Cc1cc(C)cc(NC(=S)Nc2cccc3cnccc23)c1 | -5.7% |
| O=C(Nc1ccccc1)c1ccccc1CCc1ccccc1 | 2.45% |
| N#Cc1c(N2CCN(c3ccc(F)cc3)CC2)nc(N)c2c(N)nc3c(c12)CC(=O)N3C1CC1 | 16.5% |
| COCCN(CCOC)S(=O)(=O)c1ccc(C(=O)Nc2nc3c(s2)CCc2ccccc2-3)cc1 | 36.7% (active) |
| Cc1ccc(C2C(C#N)=C(N)N(c3cccnc3)C3=C2C(=O)CCC3)s1 (stereo not given) | 10.7% |
| S=C(Nc1ccc2nc(-c3ccccn3)c(-c3ccccn3)nc2c1)N1CCOCC1 | 10.8% |
| Cc1cc(/C=N/n2c(COc3ccccc3C)nc3ccccc3c2=O)c(O)c([N+](=O)[O-])c1 | -15.5% |
| Cc1ccc(/C=c2\sc3nc(-c4ccco4)nn3c2=O)o1 | -1.1% |
| CC1CCCN(C2=C(NS(=O)(=O)c3ccc(Br)cc3)C(=O)c3ccccc3C2=O)C1 (stereo not given) | -7.35% |
| Cc1ccc(S(=O)(=O)N2CCCCC2)cc1NC(=O)COC(=O)c1c(F)cccc1F | -11.4% |
| Cc1ccc(-n2c(SCC(=O)N/N=C/c3ccccc3C(=O)O)nnc2-c2ccc(Cl)cc2)cc1 | 5.25% |
| Cc1cc(/C=C2\C(=N)N3N=C(c4ccco4)SC3=NC2=O)c(C)n1Cc1ccccc1 | 7.7% |
| Cc1cccc2c(N=Nc3ccc(S(=O)(=O)Nc4cccc(Cl)c4)cc3[N+](=O)[O-])c(O)[nH]c12 | -2.75% |
| N#Cc1c2nc3ccccc3nc2n2cc(NC(=O)c3ccc(F)cc3)ccc12 | 3% |
| COc1ccc(C2C3=C(CCCC3=O)Nc3c(-c4ccccc4)c(C)nn32)cc1 (stereo not given) | 46.6% (active) |

| SMILES | inhibition |
| --- | --- |
| Cc1oc2c(c1C(=O)O)C(=O)c1ccccc1C2=O | -5.95% |
| CC(=O)NC1C(=O)N(CCN2CCOCC2)c2ccc(F)cc21 (stereo not given) | 28.6% |
| CCN(Cc1cc(=O)n2ccsc2n1)c1cccc2ccccc12 | 1.45% |
| COc1ccc(Br)cc1CNc1ccc(O)cc1 | -15.2% |
| Cc1cccc(NC(=O)CC2Nc3cccc4cccc(c34)NC2=O)c1 (stereo not given) | -17.8% |
| CCN(CC)S(=O)(=O)c1ccc(C)c(NC(=O)CSc2ncc(C(F)(F)F)cc2Cl)c1 | -6.95% |
| S=C(Nc1cccc(Cl)c1)Nc1ccc2cn[nH]c2c1 | 2.35% |
| O=C(Nc1ccc(Cl)c(Cl)c1)Nn1cnnc1 | 41.3% (active) |
| Cc1ncc(CO)c(/C=N/NC(=O)c2cc(O)c(O)c(O)c2)c1O | 0.4% |
| Nc1ccc2c(c1)C/C(=C/c1ccco1)C2=O | 62.9% (active) |
| COc1ccc2nc3cccc(OC)c3nc2c1 | 11.7% |
| O=C(NCc1ccccc1)Nc1cccn(Cc2ccccc2)c1=O | -6.8% |
| O=c1c2cc(N3CCOCC3)ccc2[nH]c(=S)n1Cc1ccccn1 | 56.3% (active) |
| CCOc1ccc(N2C(=O)c3ccc(C(=O)OCC(=O)N(CC)C4CCS(=O)(=O)C4)cc3C2=O)cc1 (stereo not given) | -4.1% |
| CCCCn1c(=O)[nH]c(=O)c2c1nc(-c1ccc(-c3ccc(F)cc3)o1)n2C | 21.7% |
| CC1=NN(c2ccc(Cl)cc2)C(=O)C1C(c1ccccc1O)c1c(C)[nH]n(-c2ccc(Cl)cc2)c1=O (stereo not given) | -12.7% |
| CCc1c(C)c2cc(Cl)c(O)c(CN(C)C)c2oc1=O | 37.2% (active) |
| CC(=O)c1cccc(NC(=S)Nc2cccc3ccccc23)c1 | 0.85% |
| NC(=O)CC(NC(=O)Cc1ccc(Br)cc1)c1ccc(N2CCC(Br)CC2)c([N+](=O)[O-])c1 (stereo not given) | 4.65% |
| CCc1cc2c(=O)nc3n(c2s1)Cc1ccccc1/C3=C(/O)c1cccc([N+](=O)[O-])c1 | 17% |
| C=CCNC(=O)c1c(N)n(-c2cccc(S(N)(=O)=O)c2)c2nc3ccccc3nc12 | 33% (active) |
| OC(COc1ccccc1)CSc1ncn[nH]1 (stereo not given) | 14.6% |
| CCc1ccc2nc(NC(=O)c3ccc4c(=O)[nH]c(CN5CCOCC5)nc4c3)sc2c1 | 29.9% |
| Brc1ccc(C2Nc3cccc4cccc(c34)N2)o1 | -8.65% |

| SMILES | inhibition |
| --- | --- |
| COc1ccc(N2C(=O)[C@@H]3[C@H](C2=O)[C@H]2c4ccccc4C=CN2[C@@H]3C(C)=O)cc1 | 9.4% |
| O=[N+]([O-])c1ccc(C2Nc3cccc4cccc(c34)N2)cc1 | -5.1% |
| CN(C)c1cc(N/N=C\c2ccccc2)nc(N(C)C)n1 | 22.4% |
| O=C(c1csc(Nc2cccc3ccccc23)n1)N1CCCC1 | 23.1% |
| COc1ccc(-c2csc(CCN3N=C(C)CC3=O)n2)cc1 | -4.6% |
| CCCCCCC(C)OC(=O)c1ccccc1C(=O)O (stereo not given) | 3.05% |
| COc1ccc(CCN2Cc3c(cccc3[N+](=O)[O-])C2=O)cc1OC | -1.3% |
| CCC(NC(=O)Nc1ccc(O)cc1)(C(F)(F)F)C(F)(F)F | -9.2% |
| CC(=O)Nc1ccc(-c2cn3cccnc3n2)cc1 | 52.3% (active) |
| CCOc1cc(CNc2ccc(N3CCN(C(C)=O)CC3)cc2)cc(Br)c1OC | -8.4% |
| O=[N+]([O-])c1ccc2[nH]c(O)c(N=NC(=S)Nc3cccnc3)c2c1 | -5.4% |
| Cc1ccc(C(=O)Nc2ccccc2C(=O)N2CCN(c3ccccc3)CC2)cc1 | -8.05% |
| O=c1c(=Nc2ccccc2O)c(=O)c2ccccc12 | -6.7% |
| O=C(N=Nc1c(O)[nH]c2ccc([N+](=O)[O-])cc12)c1ccccc1Cl | 7.65% |
| COc1ccc(Cc2n[nH]c(=S)n2NC(=O)Nc2ccc(C)cc2)cc1 | 20.8% |
| Nc1c(C(=O)Nc2ccc(Br)cc2)sc2nc(-c3ccco3)ccc12 | 28.9% |
| O=C(N/N=C/c1ccccc1)c1ccc(CN2C(=O)c3cccc4cccc2c34)cc1 | 38.8% (active) |
| COc1ccc(-c2cc(=O)[nH][nH]2)cc1 | 2.7% |
| Cc1cc(C)n(Cc2ccc(C(=O)N/N=C/c3ccc(-c4ccc([N+](=O)[O-])cc4)o3)o2)n1 | 6.7% |
| O=C(CN1C(=O)CSC1=O)Nc1ccc(C(=O)O)cc1 | 1.7% |
| O=C(CC1Nc2cccc3cccc(c23)NC1=O)Nc1ccccc1 (stereo not given) | -22.9% |
| CCN1C(=O)c2cccc3c(N)ccc1c23 | -24.4% |
| CC(=O)OCCNc1cc(SCc2ccco2)c2nonc2c1[N+](=O)[O-] | -1.55% |
